An excerpt weighted towards active compounds, which were near 3.8% of everything screened.
HSF1 activator: increases HSF-1 driven luciferase reporter signal; NIH3T3-HGL HSF-1 luciferase reporter, MG132, 8 h; 100% = twice DMSO control signal; activation, % at 9 µM; 300,000 tested, 1.7% active; AID 504408;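 active means mean replicate activation of at least 50% with a set share of replicates each reaching 50%; inconclusive means only one of those two conditions met; inactive means mean below 50% and too few replicates reaching it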
esBAF inh: inhibitors of esBAF chromatin remodeling in mouse ES cells; Bmi1-luciferase knock-in reporter, 24 h; 100% = twice the neutral-well signal; reporter increase, % at 12.5 µM; 350,000 tested, 2% active; in the data active means activation above about 40%; inconclusive means no clear call, values can overlap the other calls;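 further: a rise in the Bmi1 reporter signal indicates esBAF inhibition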
Wnt act: Wnt/beta-catenin pathway activation; 300,000 tested, 1.2% active; Wnt/beta-catenin reporter cell assay, activator, plate reader; activation, % at 9.35 µM; in the data active means activation above about 30%, passing the limit was not always enough; inconclusive means no clear call, values can overlap the other calls
HSF1 inhib: HSF1 inhibition; NIH3T3-HGL HSE-luciferase, MG132-induced, luminescence 8 h; hits give low values; activity change, negative = inhibition, % at 7.5 µM (by protocol); 300,000 tested, 0.77% active; AID 2098;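 active means more than half of replicate wells show activity change below -50%, luminescence cut by over half; inconclusive means some wells, but at most half, below -50%; inactive means no replicate well below -50%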;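 further: luciferase reports HSF-1 transcriptional activity via heat shock element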
MITF TRPM1 HTS: increases MITF-driven TRPM1 promoter luciferase signal. SK-MEL-5 TRPM1-promoter luciferase, 24 h; % of positive control, neutral wells = 0. activation, % at 12.5 µM. 300,000 tested, 0.75% active;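 active means mean activation of at least 80% with every replicate also reaching 80%; inconclusive means mean reaches 80% but some replicate falls short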
Hits are given with their value; – = inactive; ? = inconclusive; · = no result shown.

SMILES | HSF1 activator | esBAF inh | Wnt act | HSF1 inhib | MITF TRPM1 HTS
O=C(Nc1ccc(C2SCCS2)cc1)c1ccccc1 | 54 | · | 49 | – | ·
CCOC(=O)c1ccc(NC(=O)CNC(=O)C23CC4CC(CC(C4)C2)C3)cc1 | – | – | · | – | –
CCCNC(=O)N(C)C[C@H]1Oc2ncc(-c3ccncc3)cc2C(=O)N([C@@H](C)CO)C[C@H]1C | · | – | · | · | ·
Cc1ccc(OCc2cc(C(=O)N(C)CCc3nc4ccccc4[nH]3)no2)cc1C | – | – | – | -88 | –
Cc1cc(=O)[nH]c(N/N=C/c2c[nH]c3ccccc23)n1 | – | – | – | – | –
C[C@@H]1CN([C@@H](C)CO)C(=O)c2cccc(NS(=O)(=O)c3ccc(Cl)cc3)c2O[C@H]1CN(C)C(=O)Nc1ccc(C(F)(F)F)cc1 | · | – | · | · | ·
CCCC(NC(=O)COc1cc2c(c3oc(=O)cc(C)c13)CCC(C)(C)O2)C(=O)O (stereo unspecified) | – | – | – | -55 | ·
CC(=O)c1cc2c(cc1NC(=O)CSc1nc3ccccc3[nH]1)OCO2 | – | · | · | – | ·
CCOC(=O)c1oc2ccccc2c1NC(=O)c1cccc(OC)c1 | – | – | – | – | –
CCc1cccc2c(C(=O)COC(=O)c3ccc([N+](=O)[O-])s3)c[nH]c12 | – | · | – | -68.8 | –
COc1ccccc1N1CCN(C(=O)c2ccc3c(Cl)c4c(nc3c2)CCCC4)CC1 | – | – | · | – | ·
COc1ccc(NC(=O)N(C)C[C@@H]2OCCCC[C@@H](C)Oc3ccc(NC(=O)Nc4cccc5ccccc45)cc3C(=O)N([C@@H](C)CO)C[C@@H]2C)cc1 | · | – | · | · | ·
COc1ccc(-c2cn[nH]c2-c2ccc(OCc3ccc([N+](=O)[O-])cc3)cc2O)cc1OC | 57 | – | – | – | –
CCC(c1nnnn1CCc1ccccc1)N(Cc1ccco1)Cc1cc2cccc(C)c2[nH]c1=O (stereo unspecified) | 89.9 | – | – | – | –
COC(=O)c1cccc(CSc2nc3ccccc3[nH]2)c1 | 54.6 | · | – | – | –
C[C@@H]1CN([C@@H](C)CO)S(=O)(=O)c2ccc(C#CC3CC3)cc2O[C@H]1CN(C)C(=O)c1ccccc1 | · | – | · | · | ·
COc1cccc(-c2nc(-c3cccs3)no2)c1 | – | – | – | – | –
COc1ccccc1NC(=O)N[C@@H]1CC[C@@H](CCNC(=O)Cc2ccccn2)O[C@H]1CO | · | – | · | · | ·
O=[N+]([O-])c1c(Nc2ccc(O)cc2)cc(Cl)c2nonc12 | 132 | – | – | – | –
Cc1cc(F)ccc1NC(=O)CCc1c(C)nn(-c2ccc(N3CCCCC3)nn2)c1C | – | – | – | – | –
Cc1cc(N2CCOCC2)nc2ccc(NC(=O)CCC(=O)N3CCN(c4ccccc4)CC3)cc12 | – | 53 | – | – | –
C[C@@H]1CN([C@@H](C)CO)C(=O)c2cc(NC(=O)Cn3cnnn3)ccc2O[C@H]1CN(C)Cc1ccccc1 | · | – | · | · | ·
Cc1cccc2cc(CN(CC3CCCO3)C(c3nnnn3Cc3ccco3)C(C)C)c(=O)[nH]c12 (stereo unspecified) | – | – | · | – | –
Cc1cc(C(=O)Nc2cc(C(C)(C)C)on2)c(C)o1 | – | 63 | 42 | – | 89
C[C@@H]1CN([C@@H](C)CO)C(=O)Cc2cc(NS(=O)(=O)c3cccs3)ccc2O[C@H]1CN(C)C(=O)Nc1ccccc1 | · | – | · | · | ·
SMILES | HSF1 activator | esBAF inh | Wnt act | HSF1 inhib | MITF TRPM1 HTS
COc1ccc(S(=O)(=O)Nc2ccc3c(c2)C(=O)N([C@H](C)CO)C[C@H](C)[C@H](CN(C)S(=O)(=O)c2ccc(C)cc2)OCCCC[C@@H](C)O3)cc1 | · | – | · | · | ·
O=c1c2c3c(sc2nc2n1N=C(c1cccs1)CS2)CCCC3 | – | · | · | – | 135.3
CC(=O)Nc1cccc(OCC(=O)Nc2ccccc2)c1 | – | 44.8 | 38.3 | – | ·
CCCNC(=O)Nc1ccc2c(c1)C(=O)N(C)C[C@@H](OC)[C@H](C)CN(CC1CCCC1)[C@H](C)CO2 | · | – | · | · | ·
O=c1c2ccccc2nc2c3ccccc3c(NCc3ccccn3)nn12 | – | · | 49 | – | –
O=C1c2ccccc2CCc2ccccc21 | · | – | – | · | –
Clc1cccc(-c2ccc3ncnc(NCc4cccs4)c3c2)c1 | · | – | 35 | · | –
COc1ccc(-n2c(-c3ccc(F)cc3)cnc2SCC(=O)NCc2ccco2)cc1 | – | – | · | -54 | –
CCOC(=O)Cc1csc(NC(=O)c2sc3nc4ccc(C)cc4cc3c2N)n1 | – | – | · | – | ·
CCn1c(SC(C)C)nnc1-c1cc(-c2ccccc2)sc1N | ? | 68 | – | – | ·
N=C1C(c2nc3ccccc3s2)=C(O)CN1C1CCC(O)CC1 (stereo unspecified) | – | · | – | – | ·
COc1ccc(NC(=O)Nc2cccc3c2O[C@@H](CN(C)S(=O)(=O)c2ccc(Cl)cc2)[C@H](C)CN([C@H](C)CO)C3=O)cc1 | · | – | · | · | ·
COc1cccc(S(=O)(=O)N[C@@H]2CC[C@H](CC(=O)NCc3ccccc3)O[C@H]2CO)c1 | · | – | · | · | ·

Assay outcomes: PubChem BioAssay, Broad Institute
